Source: PubChem BioAssay (NCATS)
A number with no mark means an inactive call. For some assays here: Results with a measured potency or affinity are listed apart. Calls of active or inactive are those of the source. The rule behind the calls is not given here.

Experiments:
[1] = Ebola virus entry assay, green fluorescence channel
[2] = Ebola virus entry assay, blue channel fluorescence
[3] = Ebola virus entry assay, ratio channel
[4] = Ebola virus entry assay, reporter ratio channel; Channel type: primary
[5] = Ebola virus entry assay, blue channel (ratio component)
Throughout, for efficacy: 0% is about no effect.

## CCc1ccc(C(=O)C(C)CN2CCCCC2)cc1 (stereo unspecified)
[1]
  efficacy: 36.6%
[2]
  AC50: 39.8 µM (active)
[3]
  outcome: inactive
[4]
  AC50: 28.2 µM (active)

## C[C@@H](CN(C)C)CN1c2ccccc2Sc2ccccc21
[1]
  efficacy: 66.9%
[2]
  AC50: 8.91 µM (active)
[3]
  AC50: 10 µM (active)
[4]
  AC50: 10 µM (active)

## CC(CC1c2ccccc2CCc2ccccc21)CN(C)C (stereo unspecified)
[1]
  efficacy: 28.4%
[2]
  AC50: 6.31 µM (active)
[3]
  AC50: 3.98 µM (active)
[4]
  AC50: 3.98 µM (active)

## CCN(CC)CCOc1ccc(/C(=C(\Cl)c2ccccc2)c2ccccc2)cc1
[1]
  efficacy: -182%
[2]
  AC50: 1.58 µM (active)
[3]
  AC50: 1.26 µM (active)
[4]
  AC50: 1.26 µM (active)

## OCCN1CCN(CCCN2c3ccccc3C=Cc3ccccc32)CC1
[1]
  efficacy: 49.7%
[2]
  AC50: 14.1 µM (active)
[3]
  AC50: 14.1 µM (active)
[4]
  AC50: 14.1 µM (active)

## CN(C)CCOC(c1ccccc1)c1ccc(Br)cc1 (stereo unspecified)
[1]
  efficacy: 63.8%
[2]
  AC50: 11.2 µM (active)
[3]
  AC50: 11.2 µM (active)
[4]
  AC50: 11.2 µM (active)

## CN(C)CCCN1c2ccccc2Sc2ccccc21
[1]
  efficacy: 62.9%
[2]
  AC50: 5.62 µM (active)
[3]
  AC50: 5.01 µM (active)
[4]
  AC50: 5.01 µM (active)

## OC(CCCN1CCCCC1)(c1ccccc1)c1ccccc1
[1]
  efficacy: 50.3%
[2]
  AC50: 10 µM (active)
[3]
  AC50: 7.94 µM (active)
[4]
  AC50: 7.94 µM (active)

## Cc1ccc(N(CC2=NCCN2)c2cccc(O)c2)cc1
[1]
  efficacy: 66%
[2]
  AC50: 35.5 µM (active)
[3]
  AC50: 31.6 µM (active)
[4]
  AC50: 31.6 µM (active)

## Cc1c(C)n(Cc2ccccc2)c2ccc(C(=O)OCCN(C)C)cc12
[1]
  efficacy: 60.6%
[2]
  AC50: 3.16 µM (active)
[3]
  AC50: 3.16 µM (active)
[4]
  AC50: 3.16 µM (active)

## CO[C@@H]1[C@@H](OC)[C@H](C)[C@@](O)(CC(=O)O)O[C@H]1[C@H](C)[C@H]1O[C@@]2(CC[C@@](C)([C@H]3CC[C@@](C)([C@@H]4O[C@@H]([C@H]5O[C@](C)(O)[C@H](C)C[C@@H]5C)C[C@@H]4OC4C[C@H](OC)[C@@H](OC)[C@H](C)O4)O3)O2)C[C@H](O)[C@H]1C (stereo partly specified)
[1]
  efficacy: -69.9%
[2]
  AC50: 1.58 µM (active)
[3]
  AC50: 1 µM (active)
[4]
  AC50: 1 µM (active)

## CC(=O)c1ccc2c(c1)N(CCCN(C)C)c1ccccc1S2
[1]
  efficacy: 87%
[2]
  AC50: 12.6 µM (active)
[3]
  AC50: 12.6 µM (active)
[4]
  AC50: 12.6 µM (active)

## O=C(CCCN1CCC(O)(c2ccc(Br)cc2)CC1)c1ccc(F)cc1
[1]
  efficacy: 36.8%
[2]
  AC50: 7.94 µM (active)
[3]
  AC50: 5.62 µM (active)
[4]
  AC50: 5.62 µM (active)

## CN(C)CCCOc1nn(Cc2ccccc2)c2ccccc12
[1]
  efficacy: 54.9%
[2]
  AC50: 7.94 µM (active)
[3]
  AC50: 3.55 µM (active)
[4]
  AC50: 3.55 µM (active)

## O=C(O)c1cn(-c2ccc(F)cc2)c2cc(N3CCNCC3)c(F)cc2c1=O
[1]
  efficacy: 23.7%
[2]
  outcome: inactive
[3]
  outcome: inactive
[4]
  outcome: inactive

## CN(C)CCn1nnnc1SCC1=C(C(=O)O)N2C(=O)[C@@H](NC(=O)Cc3csc(N)n3)[C@H]2SC1
[1]
  efficacy: 40.8%
[2]
  AC50: 17.8 µM (active)
[3]
  AC50: 28.2 µM (active)
[4]
  AC50: 28.2 µM (active)

## O=C1[C@H]2CCCC[C@H]2C(=O)N1CCCCN1CCN(c2nsc3ccccc23)CC1
[1]
  efficacy: 104%
[2]
  AC50: 20 µM (active)
[3]
  AC50: 17.8 µM (active)
[4]
  AC50: 17.8 µM (active)

## CC(C)N=C(N)/N=C(\N)Nc1ccc(Cl)cc1
[1]
  efficacy: 78.8%
[2]
  AC50: 39.8 µM (active)
[3]
  outcome: inactive
[4]
  AC50: 39.8 µM (active)

## CN1CCCN(C(c2ccccc2)c2ccc(Cl)cc2)CC1 (stereo unspecified)
[1]
  efficacy: 53.7%
[2]
  AC50: 3.16 µM (active)
[3]
  AC50: 3.16 µM (active)
[4]
  AC50: 3.16 µM (active)

## c1ccc2c(c1)CCc1ccccc1N2
[1]
  efficacy: -29.2%
[2]
  AC50: 17.8 µM (active)
[3]
  outcome: inactive
[4]
  outcome: inactive

## Cc1c(C)c2c(c(C)c1OC(=O)CCC(=O)OCCO)CC[C@@](C)(CCC[C@H](C)CCC[C@H](C)CCCC(C)C)O2
[1]
  efficacy: -73.4%
[2]
  AC50: 39.8 µM (active)
[3]
  outcome: inactive
[4]
  AC50: 39.8 µM (active)

## CCN(CC)CCOC(=O)C(Cc1cccc2ccccc12)CC1CCCO1 (stereo unspecified)
[1]
  efficacy: 78.5%
[2]
  AC50: 12.6 µM (active)
[3]
  AC50: 11.2 µM (active)
[4]
  AC50: 11.2 µM (active)

## C1CCC(C(CC2CCCCN2)C2CCCCC2)CC1 (stereo unspecified)
[1]
  efficacy: -230%
[2]
  AC50: 1.78 µM (active)
[3]
  AC50: 0.891 µM (active)
[4]
  AC50: 0.891 µM (active)

## CCC(CN)=C(c1ccccc1)c1ccccc1
[1]
  efficacy: 124%
[2]
  AC50: 17.8 µM (active)
[3]
  AC50: 17.8 µM (active)
[4]
  AC50: 17.8 µM (active)

## CC(C)NCCCC1(C(N)=O)c2ccccc2-c2ccccc21
[1]
  efficacy: 42.8%
[2]
  outcome: inactive
[3]
  outcome: inactive
[4]
  outcome: inactive
[5]
  outcome: inactive

## CNC[C@H](O)c1ccc(O)c(O)c1
[1]
  efficacy: 27.1%
[2]
  outcome: inactive
[3]
  outcome: inactive
[4]
  outcome: inactive
[5]
  outcome: inactive

## COC(=O)Nc1nc2ccc(Sc3ccccc3)cc2[nH]1
[1]
  efficacy: 73.8%
[2]
  outcome: inactive
[3]
  AC50: 4.47 µM (active)
[4]
  AC50: 4.47 µM (active)
[5]
  outcome: inactive

## O=C1OC2(c3ccc(O)cc3Oc3cc(O)ccc32)c2ccccc21
[1]
  AC50: 25.1 µM (active)
[2]
  outcome: inactive
[3]
  AC50: 7.94 µM (active)
[4]
  AC50: 7.94 µM (active)
[5]
  outcome: inactive
